HP1b binding inh = HTS for Inhibitors of HP1-beta Chromodomain Interactions with Methylated Histone Tails. AID 540317, 2011. Potency, µM (doses to about 114 µM), actives largely listed as inhibitors. AlphaScreen HP1-beta / biotin-H3K9me3 peptide binding. actives 0.56% (n = 390,000); note: nearly all actives have a fitted effect of over 70% in size
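AlphaScreen: HP1-beta (50 nM) preformed 30 min with biotin-H3(1-18)K9me3 peptide (50 nM) in PBS pH 7.4, 0.01% Tween-20. Compound added for 30 min at RT, then streptavidin donor/nickel chelate acceptor beads (10 ug/mL) for 30 min.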
BAZ2B block = qHTS Assay for Inhibitors of BAZ2B | Potency, µM (doses to about 114 µM), hits mostly inhibitors | AID 504333, 2011 | AlphaScreen BAZ2B-H3K14Ac peptide displacement | actives 4.4% (n = 360,000); note: nearly all actives have a fitted effect of over 60% in size
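Complex of BAZ2B and biotin-H3K14Ac (50 nM apiece) forms over 30 min at RT, then faces library compounds up to 110 uM for another 30 min; AlphaScreen beads added, 20 min dark incubation, luminescence read.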
TDP1 block = qHTS Assay for Inhibitors of Tyrosyl-DNA Phosphodiesterase (TDP1). Tyrosyl-DNA phosphodiesterase 1 (Homo sapiens), Q9NUW8. recombinant TDP1, AlphaScreen DNA substrate cleavage. Potency, µM (top dose mostly 130 µM), most hits filed as inhibitors. actives 0.28% (n = 350,000); note: nearly all actives have a fitted effect of over 40% in size
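AlphaScreen read-out: signal falls as enzyme removes the 3' tyrosine-FITC from a 5'-biotinylated DNA oligo (15 nM, 5 min, RT). Enzyme was E. coli-made recombinant Tdp1 at 1 nM, exposed to compound for 15 min beforehand; beads 10 ug/ml, 10 min.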
JMJD2A Tudor = qHTS Assay for Inhibitors of JMJD2A-Tudor Domain; Potency, µM (doses to about 114 µM), most hits filed as inhibitors; actives 4.4% (n = 390,000); AlphaScreen JMJD2A-Tudor / H3K4me3 peptide binding; AID 504339, 2011; note: nearly all actives have a fitted effect of over 50% in size
G9a block = qHTS Assay for Inhibitors of Histone Lysine Methyltransferase G9a. Histone-lysine N-methyltransferase EHMT2 (Homo sapiens), Q96KQ7. Potency, µM (doses to about 102 µM), usual class: inhibitors. AID 504332, 2011. actives 8.8% (n = 350,000). G9a H3K9 monomethylation, AlphaScreen, 2 h; note: nearly all actives have a fitted effect of over 75% in size
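Enzyme 20 nM + cpd, 15 min RT; add b-H3K9 pep 500 nM / SAM 20 uM; 2 h RT; anti-H3K9me1 Ab 0.5 ug/mL + SA donor / anti-rabbit acceptor beads 20 ug/mL each, 10 min; AlphaScreen read.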
Sfp PPTase inh = qHTS Assay for Inhibitors of Bacillus subtilis Sfp phosphopantetheinyl transferase (PPTase). 4'-phosphopantetheinyl transferase ffp (Bacillus subtilis), Q9F4F7. Biochemical Sfp PPTase activity, qHTS. Potency, µM, usual class: inhibitors. actives 3.5% (n = 310,000). AID 1490, 2009;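 note: the enzyme is Sfp with the accession as filed and its product quenches rhodamine fluorescence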
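Fluorescence-quenching assay with 15 nM Sfp, 5 uM rhodamine-CoA and 12.5 uM BHQ-2-labelled ybbR peptide in pH 7.6 Hepes/MgCl2 buffer. Enzyme was pre-incubated with compound for 15 min at room temperature. Rate was taken from the 30-min fluorescence change (525/598 nm).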
A number is an active result; - = inactive; ? = inconclusive; . = not tested or not shown; ! = not active in a repeat; [ ] = remark or other dose. Only some compounds are listed: those with a hit (about 12% of all), similar ones and a draw of the others. Calls come from the whole dose curve; as a rule, active = well fitted curve in the direction sought with a large enough effect; inconclusive = small, poorly fitted or top-dose-only effect, or another doubt; inactive = no such curve, though single readings can be large; an effect the other way counts as inactive or inconclusive.

SMILES | HP1b binding inh | BAZ2B block | TDP1 block | JMJD2A Tudor | G9a block | Sfp PPTase inh
CC(=O)N[C@@H](Cc1ccc(O)cc1)C(=O)N[C@H](C(=O)N[C@@H](C)C(=O)N[C@H](C#N)CC(=O)O)C(C)C | . | - | . | . | -[12.7 µM] | .
COc1cc2c(cc1NCc1ccc3c(c1)OCO3)oc1ccccc12 | ? | 32µM | - | ? | ? | ?
Cc1ccc(S(=O)(=O)c2nc(-c3ccccc3Cl)oc2N2CCCCCC2)cc1 | ? | ? | . | - | 7.1µM | .
CCS(=O)(=O)N1CC(=O)N(c2cccc(C)c2C)C(C)(C(=O)NC2CCCCC2)C1 (centres undefined) | - | - | - | - | - | .
CCc1ccc(S(=O)(=O)Nc2ccc(O)c3ccccc23)cc1 | ? | ? | . | ? | -[2.33 µM] | -
CCN(CCCc1ccccc1)CCCc1ccccc1 | - | ? | - | 22µM | ? | -
Cc1ccccc1NC(=S)NNC(=O)c1cccnc1 | - | - | - | 22µM | 1.8µM | -
O=C(CCN1CCN(Cc2ccccc2)CC1)Nc1cccc(Br)c1 | - | - | . | - | -[2.33 µM] | -
COC(=O)c1c(-c2cccs2)csc1NC(=O)COc1ccc(C(C)(C)C)cc1 | - | - | ? | - | 4µM | .
O=C(NCc1cccnc1)Nc1cccc(Cl)c1Cl | - | - | - | - | . | -
COc1ccc(N2CCN(C(=O)C(=O)c3c(C)n(C)c4ccccc34)CC2)cc1 | - | ? | - | ? | 5.01µM | -
COc1ccccc1CNC(=O)c1cn(C)c(=O)c2cc(OC)c(OC)cc12 | - | - | - | 13µM | - | -
CCOC(=O)c1nn2c(C(F)(F)F)cc(-c3ccc(C)cc3)nc2c1Cl | - | - | -[12.3 µM] | - | - | .
Nc1ccc(S(N)(=O)=O)cc1 | - | . | - | - | -[21.5 µM] | -
O=C(Nc1cccc(F)c1)[C@@H](c1ccccc1)N1Cc2ccccc2C1=O | - | - | - | - | - | .
CCN1C(=NCCc2cccs2)N[C@@H](CCc2ccccc2)[C@H](C(=O)NCCc2cccs2)[C@H]1C | . | - | . | . | -[12.7 µM] | -
COc1ccc(C(c2nnnn2C2CCCC2)N2CCc3ccccc3C2)cc1OC (centres undefined) | - | ? | - | - | - | -
COc1cc2nc(CN(C)Cc3ccc(C(C)(C)C)cc3)[nH]c(=O)c2cc1OC | ? | - | - | - | - | -
COc1cc2c(C#N)c(N3CCCCC3)nc(N)c2c(N)n1 | - | - | - | - | - | -
CCNC(=O)C(=O)NCC(c1cccs1)S(=O)(=O)c1ccc(C)cc1 (centres undefined) | - | - | - | - | ? | -
CC(=O)C1=C(C)NC(SCC(=O)c2ccc(C)cc2)=C(C#N)C1c1ccco1 (centres undefined) | . | - | - | . | ? | -
COc1cccc(C2c3c(ncn(-c4ccc(C(C)(C)C)cc4)c3=N)Oc3ccc4ccccc4c32)c1 (centres undefined) | . | . | - | ? | . | .
Cc1ccc(-n2nnnc2-c2cnoc2-c2cccc(F)c2)cc1 | - | - | - | 16µM | - | -
CCc1ccc(N2C(=O)N(CC(=O)C(C)(C)C)c3ccccc3S2(=O)=O)cc1 | - | - | - | - | - | .
COc1cc(CN2CCCCC2)ccc1OCc1ccccc1 | ? | ? | - | 32µM | . | -
SMILES | HP1b binding inh | BAZ2B block | TDP1 block | JMJD2A Tudor | G9a block | Sfp PPTase inh
CC(=O)OCC1=C(C(=O)O)N2C(=O)C(NC(=O)CSc3ccncc3)[C@@H]2SC1 (some centres undefined) | . | . | 14.1µM | . | -[2.33 µM] | -
COc1cc(NC(=O)c2ccccc2)c(OC)cc1NC(=O)Cc1ccc(Br)cc1 | - | - | . | - | -[0.501 µM] | ?
Cc1ccc(N2C(=O)CS(=O)(=O)C23C(=O)Nc2ccccc23)cc1C (centres undefined) | - | - | - | - | 16µM | .
Cc1ccc(NCc2ccncc2)c(Br)c1 | 28µM | 22µM | - | 1.6µM | . | ?
CCCCCC1C(=O)N2C=C(c3ccccc3)c3ccccc3N2C1=O (centres undefined) | ? | . | . | 56µM | . | .
Cc1ccc(CNC(=O)CCS(=O)(=O)c2ccc(Cl)cc2)cc1 | - | - | - | - | - | -
Cc1ccc(C)c(N2CCN(C(=O)c3ccc4c(c3)N(Cc3ccc(F)cc3)C(=O)c3ccccc3S4=O)CC2)c1 (centres undefined) | - | - | - | - | - | .
CCCn1c(/C=C/c2ccccc2)nc2ccccc21 | - | - | - | - | - | ?
COc1ccc(C2C(C#N)=C3NC(=O)c4c(sc5c4CCCCC5)N3C3=C2C(=O)CC(C)(C)C3)cc1 (centres undefined) | ? | - | - | - | - | 56µM
O=C(Nc1cccc2ncccc12)c1ccc(F)cc1 | - | - | - | - | - | -
Cc1ccc(N=Nc2c(N)nn(-c3ccccc3)c2N)cc1 | ? | 50µM | - | 35µM | - | -
CCOc1ccc(C2NC(=O)C(C#N)=C(S)N2c2ccc(C)cc2)cc1OC (centres undefined) | - | - | - | - | ? | 45µM
CCOC(=O)Cc1csc(CC(N)=O)n1 | - | - | - | - | 50.1µM | ?
CC1=NN(c2ccc([N+](=O)[O-])cc2)C(c2ccccc2)C1 (centres undefined) | - | - | - | - | - | -
O=c1cc(NS(=O)(=O)c2ccccc2)nc(SCc2ccc(Cl)cc2)[nH]1 | - | 79µM | - | - | - | -
COc1ccccc1-n1c(SCC(=O)N2CCc3ccccc32)nc2c(c1=O)SCC2 | - | - | - | - | - | 79µM
COc1ccc(-c2nc(NC3=NCCCCC3)sc2C)cc1 | - | ? | - | - | ? | -
COc1ccc(-n2c(=S)[nH]c3cc(C(=O)NCCCN4CCOCC4)ccc3c2=O)cc1OC | - | ? | - | 22.4µM | 35.5µM | -
COc1ccccc1Nc1nc(N)nc(CN2CCCCC2)n1 | - | - | - | - | ? | -
Cc1ccsc1/C=N/n1c(-c2cc(-c3ccccc3)n[nH]2)n[nH]c1=S | - | - | - | ? | 2.5µM | 71µM
O=C(NCCCN1CCCCC1)c1sc2ncccc2c1-n1cccc1 | - | - | - | - | - | .
Cc1nc(SCC(=O)c2cccc([N+](=O)[O-])c2)n[nH]1 | ? | - | - | 40µM | ? | 20µM
COc1cc2c(cc1OC)CN(Cc1ccc(OC)c(C)c1OC)CC2 | - | 50µM | - | 1.6µM | ? | -
Cn1c(CS/C(N)=N/N=C/c2ccccc2)c(Br)c(=O)n1-c1ccccc1 | - | ? | - | 50.1µM | 35.5µM | 44.7µM
N[C@@H](COP(=O)(O)O)C(=O)O | . | . | - | . | - | 39.8µM!
SMILES | HP1b binding inh | BAZ2B block | TDP1 block | JMJD2A Tudor | G9a block | Sfp PPTase inh
Cc1cc(/C=N/NC(N)=S)c(C)n1-c1ccc(Cl)cc1 | - | - | - | ? | - | -
CCOC(=O)c1ccc(S(=O)(=O)N2CCN(c3nc(-c4ccccc4)nc4ccccc34)CC2)cc1 | - | . | - | - | . | .
O=C(c1nc(-c2ccc(Cl)cc2)n2c1CCCCC2)N1CCN(c2ccc(F)cc2)CC1 | ? | 40µM | - | 40µM | ? | .
Cc1[nH]c2ccccc2c1-c1csc(NC(=O)CSCCO)n1 | - | ? | - | ? | 71µM | -
Cc1ccc(C)c(-n2cc(-c3ccc(Cl)cc3)nc2SCC(=O)NC2CCS(=O)(=O)C2)c1 (centres undefined) | - | ? | - | ? | 44.7µM | -
CCCOc1cccc(C2C(C(=O)c3ccc(C)o3)=C(O)C(=O)N2CCN2CCOCC2)c1 (centres undefined) | - | - | - | - | 45µM | -
